Screening results as filed in PubChem BioAssay.
ssDAF12 agonist: S. stercoralis DAF-12 nuclear receptor activators, primary screen, cell-based, luminescence, HEK293, GRIP1 co-expression, lit1-tk-luc; Nuclear hormone receptor DAF-12 (Strongyloides stercoralis); activation, % at 6.8 µM; HEK293 ssDAF-12/GRIP1 lit1-tk-luc reporter; % of 3 µM dafachronic acid response; actives 1% (n = 370,000);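 active = activation above the mean over all tested compounds plus 3 SD, cut at about 0.9% in these data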;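 note: 0% = DMSO-only wells and 100% = 3 µM delta7-dafachronic acid wells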
SMARCA2 activ: SMARCA2 (BRM) function activators, primary screen, cell-based, luminescence, high throughput; MG213 cells, MMTV-luciferase reporter, dexamethasone, overnight; activation, % at 9.1 µM; actives 1% (n = 370,000); AID 652017, 2013; in the data active = activation above about 7.8%;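 note: 0% = vehicle wells and 100% = reference activator wells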
hgDAF-12 ag: H. glycines DAF-12 receptor agonists, primary screen, cell-based, luminescence, HEK293, GAL4 fusion, UAS-luciferase. HEK293 GAL4-hgDAF12 UAS-luciferase reporter, agonist luminescence; normalized to butyrate control. actives 1.8% (n = 370,000). activation, % at 6.8 µM. AID 687014, 2013. Nuclear hormone receptor DAF-12 (Heterodera glycines), GAL4 fusion;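 active = activation above a cutoff set at the mean of all screened compounds plus 3 SD, cut at about 10% in these data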;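 note: 0% = DMSO wells and 100% = sodium butyrate wells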
DAX1 inh-1: DAX1 (NR0B1) inhibitors on StAR promoter, primary screen, cell-based, luminescence, SF-1 (NR5A1), full-length DAX-1. HEK293T StAR-luciferase reporter, SF-1/DAX-1 repression relief. inhibition, % at 6.8 µM. actives 1.1% (n = 370,000);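 active = inhibition above the mean over all tested compounds plus 3 SD, cut at about 3.6% in these data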;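 note: 0% = DAX-1 cells with DMSO and 100% = cells lacking DAX-1 with DMSO; higher inhibition means more luminescence from relief of DAX-1 repression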
DAX1 inh-2: DAX1 (NR0B1) inhibitors, primary screen, cell-based, HEK293, Gal4-DAX1, luciferase luminescence; Nuclear receptor subfamily 0 group B member 1 (Homo sapiens), P51843; HEK293 Gal4-DAX1 luciferase reporter; inhibition, % at 6.75 µM; actives 0.99% (n = 340,000); AID 504766, 2011;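 active = inhibition above the mean over all tested compounds plus 3 SD, cut at about 4.2% in these data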;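 note: 0% = DAX1-transfected cells with DMSO and 100% = empty-vector control cells with DMSO; inhibition shows as a rise in luminescence from relieved DAX1 repression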
hcDAF-12 act: H. contortus DAF-12 nuclear receptor activators, primary screen, cell-based, luminescence, HEK293, lit1-tk-luc reporter; HEK293 hcDAF-12 lit1-tk-luc reporter; 0% DMSO, 100% Δ7-dafachronic acid; activation, % at 6.8 µM; actives 1.4% (n = 370,000);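 active = activation above the mean of all tested compounds plus 3 SD, cut at about 5.5% in these data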;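 note: 100% = response to 3 µM Δ7-dafachronic acid high control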
hgDAF12 ag: H. glycines DAF-12 receptor agonists, confirmation, cell-based, luminescence, HEK293, GAL4-LBD fusion; AID 743050, 2013; shares compounds with hgDAF-12 ag; activation, % at 6.8 µM; actives 80% (n = 3,300); HEK293 GAL4-hgDAF12 luciferase reporter, agonist mode; percent of butyrate response;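 active = mean activation over triplicate wells above the hit cutoff derived from the earlier primary screen, cut at about 11% in these data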;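 note: 0% = DMSO low control and 100% = 2 mM sodium butyrate high control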
LXRb DAF12 ctr: LXR agonists, Gal4 luciferase reporter, confirmation, counter-screen for hgDAF-12 agonist project, cell-based, luminescence, HEK293, H. glycines campaign; shares compounds with hgDAF-12 ag; 24 h; activation, % at 6.8 µM; 3,300 tested, under 10 active; AID 743051, 2013;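 active = mean activation of the triplicate above a set limit carried over from the primary screen, none filed active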
Target sequence (P55055 whole entry, looked up, the tested form may be a part): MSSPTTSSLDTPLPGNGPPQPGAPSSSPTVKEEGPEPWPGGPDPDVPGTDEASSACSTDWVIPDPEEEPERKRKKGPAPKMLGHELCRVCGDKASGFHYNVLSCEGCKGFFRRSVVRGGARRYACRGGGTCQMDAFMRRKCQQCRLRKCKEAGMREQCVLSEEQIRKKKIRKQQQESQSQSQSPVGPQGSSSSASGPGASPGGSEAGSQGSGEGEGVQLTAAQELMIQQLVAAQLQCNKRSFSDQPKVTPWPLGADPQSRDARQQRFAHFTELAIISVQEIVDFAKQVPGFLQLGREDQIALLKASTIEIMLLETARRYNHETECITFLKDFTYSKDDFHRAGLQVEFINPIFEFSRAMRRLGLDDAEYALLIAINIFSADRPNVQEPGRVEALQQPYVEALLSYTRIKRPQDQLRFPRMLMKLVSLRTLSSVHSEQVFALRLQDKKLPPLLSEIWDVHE
* = called active by the depositor. This is a sample that favours compounds with a hit; in the whole collection about 4.8% have one here.

Screening Nc1ccccc1NC(=O)c1ccccc1 returned ssDAF12 agonist -1, SMARCA2 activ 2, hgDAF-12 ag 27*, DAX1 inh-1 4.3*, DAX1 inh-2 7.4*, hcDAF-12 act 2, hgDAF12 ag 51* and LXRb DAF12 ctr 0.
`Cc1ccc(NC(=O)c2ccc(CSc3nnc(C)s3)cc2)cc1` gave ssDAF12 agonist 0, SMARCA2 activ 3, hgDAF-12 ag 16*, DAX1 inh-1 2, DAX1 inh-2 3, hcDAF-12 act 4, hgDAF12 ag 14* and LXRb DAF12 ctr 1.
Screening O=c1c2ccccc2nnn1Cc1ccc(F)cc1 returned ssDAF12 agonist -1, SMARCA2 activ 1, hgDAF-12 ag 3, DAX1 inh-1 -1, DAX1 inh-2 0 and hcDAF-12 act 1.
`CNC[C@@H]1Oc2ccc(NC(=O)Nc3ccccc3)cc2C(=O)N([C@@H](C)CO)C[C@H]1C` gave ssDAF12 agonist -1, SMARCA2 activ 2, hgDAF-12 ag 0, DAX1 inh-1 0, DAX1 inh-2 0 and hcDAF-12 act 0.
Screening CCN(CC)c1ccc(/C=N/NC(=O)c2ccc(Br)o2)cc1 returned ssDAF12 agonist 0, SMARCA2 activ 6, hgDAF-12 ag 17*, DAX1 inh-1 2, DAX1 inh-2 2, hcDAF-12 act 2, hgDAF12 ag 19* and LXRb DAF12 ctr 1.
Screening CCN(c1ccccc1)S(=O)(=O)c1ccc(Cl)nc1 returned ssDAF12 agonist -2, SMARCA2 activ -3, hgDAF-12 ag 1, DAX1 inh-1 -1, DAX1 inh-2 0 and hcDAF-12 act -1.
Screening CCCN(c1ccccc1F)S(=O)(=O)c1cc(-c2cc(C)no2)ccc1OC returned ssDAF12 agonist -2, SMARCA2 activ -3, hgDAF-12 ag 0, DAX1 inh-1 -1, DAX1 inh-2 0 and hcDAF-12 act -4.
Screening COc1cccc(NC(=O)Nc2ccc3nc(C)c(C)nc3c2)c1 returned ssDAF12 agonist -1, SMARCA2 activ -2, hgDAF-12 ag 2, DAX1 inh-1 -1, DAX1 inh-2 1 and hcDAF-12 act -2.
`C/C(=N\NC(=O)c1ccco1)c1ccc(NC(=O)c2ccccc2)cc1` gave ssDAF12 agonist 0, SMARCA2 activ 5, hgDAF-12 ag 14*, DAX1 inh-1 2, DAX1 inh-2 0, hcDAF-12 act 1, hgDAF12 ag 6 and LXRb DAF12 ctr 0.
For Cc1ccc(N=c2oc3cc(O)ccc3cc2C(N)=O)cc1 the results were ssDAF12 agonist -1, SMARCA2 activ 1, hgDAF-12 ag 18*, DAX1 inh-1 2, DAX1 inh-2 0, hcDAF-12 act 5, hgDAF12 ag 5 and LXRb DAF12 ctr 0.
For COc1ccccc1C(=O)O/N=C(\N)c1ccccc1Cl the results were ssDAF12 agonist 0, SMARCA2 activ 3, hgDAF-12 ag 17*, DAX1 inh-1 2, DAX1 inh-2 3, hcDAF-12 act 4, hgDAF12 ag 11* and LXRb DAF12 ctr 0.
Screening CC1(C)Cc2c(c(N3CCOCC3)nc3sc(C(=O)Nc4cccc(Cl)c4)c(N)c23)CO1 returned ssDAF12 agonist -1, SMARCA2 activ 2, hgDAF-12 ag 3, DAX1 inh-1 0, DAX1 inh-2 0 and hcDAF-12 act 0.
`O=C(Nc1ccccc1)c1ccc(-c2ccc([N+](=O)[O-])cc2)o1` gave ssDAF12 agonist -1, SMARCA2 activ 4, hgDAF-12 ag 4, DAX1 inh-1 0, DAX1 inh-2 1 and hcDAF-12 act 0.
For O=C(CN1CCN(Cc2ccccc2)CC1)c1ccccc1 the results were ssDAF12 agonist -1, SMARCA2 activ 0, hgDAF-12 ag -1, DAX1 inh-1 -1, DAX1 inh-2 0 and hcDAF-12 act 1.
CCCCCC1CC(=O)C=C(C)C1C(=O)OC (stereo not given) was read as ssDAF12 agonist -1, SMARCA2 activ -6, hgDAF-12 ag -2, DAX1 inh-1 1, DAX1 inh-2 2 and hcDAF-12 act -2.
Screening O=C(N/N=C/c1ccc(N2CCOCC2)cc1)c1cccs1 returned ssDAF12 agonist -1, SMARCA2 activ 5, hgDAF-12 ag 20*, DAX1 inh-1 4.4*, DAX1 inh-2 1, hcDAF-12 act 3, hgDAF12 ag 14* and LXRb DAF12 ctr 1.
`COC(=O)c1ccccc1CC1Cc2cc3c(cc2C1=O)CCC3` (stereo not given) gave ssDAF12 agonist 1.9*, SMARCA2 activ 2, hgDAF-12 ag 14*, DAX1 inh-1 4.3*, DAX1 inh-2 3, hcDAF-12 act 2, hgDAF12 ag 13* and LXRb DAF12 ctr 1.
COc1cccc(/C(O)=C2/C(=O)C(=O)N(CCN(C)C)C2c2ccccn2)c1 (stereo not given) was read as ssDAF12 agonist -1, SMARCA2 activ 0, hgDAF-12 ag 0, DAX1 inh-1 0, DAX1 inh-2 1 and hcDAF-12 act 0.
Screening Cc1ccc(-c2nc(Nc3cccc(C)c3)sc2CC(=O)O)cc1 returned ssDAF12 agonist 0, SMARCA2 activ 3, hgDAF-12 ag 17*, DAX1 inh-1 4, DAX1 inh-2 1, hcDAF-12 act 3, hgDAF12 ag 5 and LXRb DAF12 ctr 0.
O=S(=O)(NCCc1ccccc1)c1ccc(-n2cnnn2)cc1 was read as ssDAF12 agonist -1, SMARCA2 activ -1, hgDAF-12 ag 3, DAX1 inh-1 0, DAX1 inh-2 1 and hcDAF-12 act 1.
Screening COc1cc(C(=O)CCN2CCC(c3ccccc3)C2)cc(OC)c1OC (stereo not given) returned ssDAF12 agonist -2, SMARCA2 activ 1, hgDAF-12 ag 0, DAX1 inh-1 0, DAX1 inh-2 0 and hcDAF-12 act 1.
`COc1ccc2oc(C(=O)Nc3nc4ccccc4[nH]3)c(C)c2c1` gave ssDAF12 agonist 0, SMARCA2 activ 7, hgDAF-12 ag 25*, DAX1 inh-1 4.2*, DAX1 inh-2 2, hcDAF-12 act 5, hgDAF12 ag 18* and LXRb DAF12 ctr 1.
`CC(=O)c1c(C)[nH]c(C(=O)OCC(=O)Nc2cccc(S(=O)(=O)N3CCCC3)c2)c1C` gave ssDAF12 agonist -3, SMARCA2 activ -5, hgDAF-12 ag -9, DAX1 inh-1 -3, DAX1 inh-2 -5 and hcDAF-12 act -5.
